From PubChem BioAssay AID1159580 (chemical genetic matrix, 2015)
Where “and” joins values, the source holds several entries; their conditions need not be identical. Equal values may be shown once. In all, about 5,500 compounds went through this assay and about 2,000 (36%) were called active. Inconclusive results (about 18%) are left out. No stated cut-off is given here; in the data, active means normalized growth mostly below about 0.91 (no sharp cut-off); inconclusive means no clear call, values can overlap the other calls; inactive means mostly above about 0.92. This is one part of the list.

Test: chemical genetic growth profiling, strain panel (AID 1159580);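 further: tested at 20 µM; growth read once vehicle control cultures reached saturation at 30 °C; 1 = growth at the plate median or of vehicle wells; lower values mean less growth of the strain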
Settings: growth OD

Measured: normalized growth

NCCS
inactive: S. cerevisiae deletion strains, locus YJR075W, strain HOC1, hits give low values 1.01 | S. cerevisiae deletion strains, locus YKL009W, strain mrt4, hits give low values 0.998 | S. cerevisiae deletion strains, locus YKL068W, hits give low values 1 | S. cerevisiae deletion strains, locus YKL085W, strain MDH1 (second series), hits give low values 1.01 | S. cerevisiae deletion strains, locus YKL085W, strain MDH1, hits give low values 1.01 | S. cerevisiae deletion strains, locus YKL160W, strain elf1, hits give low values 0.986 | S. cerevisiae deletion strains, locus YKL190W, strain CNB1, hits give low values 1.01 | S. cerevisiae deletion strains, locus YKR001C, strain vps1, hits give low values 1.01 | S. cerevisiae deletion strains, locus YKR026C, strain gcn3, hits give low values 0.947 | S. cerevisiae deletion strains, locus YKR091W, strain srl3, hits give low values 0.991 | S. cerevisiae deletion strains, locus YLL001W, strain dnm1, hits give low values 1 | S. cerevisiae deletion strains, locus YLL026W, hits give low values 0.996 | S. cerevisiae deletion strains, locus YLL041C, strain sdh2, hits give low values 0.998 | S. cerevisiae deletion strains, locus YLR027C, strain aat2, hits give low values 0.984 | S. cerevisiae deletion strains, locus YLR039C, strain RIC1, hits give low values 1.05 | S. cerevisiae deletion strains, locus YLR058C, strain SHM2, hits give low values 1.02 | S. cerevisiae deletion strains, locus YLR102C, strain apc9, hits give low values 1.01 | S. cerevisiae deletion strains, locus YLR113W, strain HOG1, hits give low values 0.996 | S. cerevisiae deletion strains, locus YLR221C, strain rsa3, hits give low values 0.992 | S. cerevisiae deletion strains, locus YLR258W, strain gsy2, hits give low values 0.998 | S. cerevisiae deletion strains, locus YLR262C, strain YPT6 (second series), hits give low values 0.953 | S. cerevisiae deletion strains, locus YLR262C, strain YPT6, hits give low values 1.03 | S. cerevisiae deletion strains, locus YLR268W, strain sec22, hits give low values 1.01 | S. cerevisiae deletion strains, locus YLR320W, strain mms22, hits give low values 0.985 | S. cerevisiae deletion strains, locus YLR330W, strain CHS5, hits give low values 1.01 | S. cerevisiae deletion strains, locus YLR342W, strain FKS1 (second series), hits give low values 1.04 | S. cerevisiae deletion strains, locus YLR342W, strain FKS1, hits give low values 0.969 | S. cerevisiae deletion strains, locus YLR357W, strain rsc2, hits give low values 0.962 | S. cerevisiae deletion strains, locus YLR370C, strain arc18, hits give low values 0.989 | S. cerevisiae deletion strains, locus YLR371W, strain rom2, hits give low values 1.02 | S. cerevisiae deletion strains, locus YLR384C, strain iki3, hits give low values 0.999 | S. cerevisiae deletion strains, locus YLR418C, strain cdc73, hits give low values 1.03 | S. cerevisiae deletion strains, locus YML016C, strain PPZ1, hits give low values 1.02 | S. cerevisiae deletion strains, locus YML032C, strain rad52, hits give low values 1.02 | S. cerevisiae deletion strains, locus YML120C, strain ndi1, hits give low values 0.988 | S. cerevisiae deletion strains, locus YML124C, strain tub3, hits give low values 1.02 | S. cerevisiae deletion strains, locus YMR058W, strain fet3, hits give low values 0.985 | S. cerevisiae deletion strains, locus YMR078C, strain ctf18, hits give low values 1.01 | S. cerevisiae deletion strains, locus YMR125W, strain sto1, hits give low values 0.968 | S. cerevisiae deletion strains, locus YMR129W, hits give low values 1.01 | S. cerevisiae deletion strains, locus YMR205C, strain PFK2, hits give low values 0.983 | S. cerevisiae deletion strains, locus YMR223W, strain ubp8, hits give low values 1.01 | S. cerevisiae deletion strains, locus YMR231W, strain pep5, hits give low values 0.999 | S. cerevisiae deletion strains, locus YMR263W, strain SAP30, hits give low values 1.01 and 0.99 | S. cerevisiae deletion strains, locus YMR307W, strain GAS1, hits give low values 1.02 | S. cerevisiae deletion strains, locus YNL067W, strain RPL9B, hits give low values 1.01 | S. cerevisiae deletion strains, locus YNL071W, strain lat1, hits give low values 0.956 | S. cerevisiae deletion strains, locus YNL128W, strain TEP1, hits give low values 1.01 | S. cerevisiae deletion strains, locus YNL153C, strain GIM3, hits give low values 1.01 | S. cerevisiae deletion strains, locus YNL175C, strain NOP13, hits give low values 1 | S. cerevisiae deletion strains, locus YNL183C, strain NPR1, hits give low values 0.981 | S. cerevisiae deletion strains, locus YNL197C, strain WHI3, hits give low values 1.01 | S. cerevisiae deletion strains, locus YNL209W, strain ssb2, hits give low values 0.989 | S. cerevisiae deletion strains, locus YNL224C, strain SQS1, hits give low values 1 | S. cerevisiae deletion strains, locus YNL233W, strain BNI4, hits give low values 1.02 | S. cerevisiae deletion strains, locus YNL248C, strain rpa49, hits give low values 0.983 | S. cerevisiae deletion strains, locus YNL250W, strain rad50, hits give low values 1.02 | S. cerevisiae deletion strains, locus YNL271C, strain bni1, hits give low values 1.01 | S. cerevisiae deletion strains, locus YNL298W, strain CLA4, hits give low values 1.03 | S. cerevisiae deletion strains, locus YNL307C, strain MCK1, hits give low values 1.02 | S. cerevisiae deletion strains, locus YNL322C, strain KRE1 (second series), hits give low values 0.979 | S. cerevisiae deletion strains, locus YNL322C, strain KRE1, hits give low values 1.01 and 1.02 | S. cerevisiae deletion strains, locus YNR049C, strain mso1, hits give low values 0.972 | S. cerevisiae deletion strains, locus YNR052C, strain pop2, hits give low values 1.01 | S. cerevisiae deletion strains, locus YOL006C, strain TOP1, hits give low values 1.04 | S. cerevisiae deletion strains, locus YOL012C, strain htz1 1.32 | S. cerevisiae deletion strains, locus YOL147C, strain pex11, hits give low values 1.02 | S. cerevisiae deletion strains, locus YOR001W, strain rrp6, hits give low values 0.992 | S. cerevisiae deletion strains, locus YOR061W, strain CKA2, hits give low values 1.02 | S. cerevisiae deletion strains, locus YOR069W, strain VPS5, hits give low values 1.01 | S. cerevisiae deletion strains, locus YOR070C, strain gyp1, hits give low values 0.982 | S. cerevisiae deletion strains, locus YOR080W, strain dia2, hits give low values 0.984 | S. cerevisiae deletion strains, locus YOR083W, strain WHI5 (second series), hits give low values 1.02 | S. cerevisiae deletion strains, locus YOR083W, strain WHI5, hits give low values 0.983 | S. cerevisiae deletion strains, locus YOR106W, strain vam3, hits give low values 0.969 | S. cerevisiae deletion strains, locus YOR136W, strain idh2, hits give low values 1.02 | S. cerevisiae deletion strains, locus YOR144C, strain elg1, hits give low values 1.02 | S. cerevisiae deletion strains, locus YOR184W, strain ser1, hits give low values 0.999 | S. cerevisiae deletion strains, locus YOR231W, strain MKK1, hits give low values 1.02 | S. cerevisiae deletion strains, locus YOR265W, strain rbl2, hits give low values 0.997 | S. cerevisiae deletion strains, locus YOR270C, strain vph1, hits give low values 0.995 | S. cerevisiae deletion strains, locus YOR290C, strain snf2, hits give low values 0.982 | S. cerevisiae deletion strains, locus YOR316C, strain cot1, hits give low values 1.02 | S. cerevisiae deletion strains, locus YPL051W, strain arl3, hits give low values 1 | S. cerevisiae deletion strains, locus YPL055C, strain LGE1, hits give low values 1.01 | S. cerevisiae deletion strains, locus YPL078C, strain atp4, hits give low values 0.988 | S. cerevisiae deletion strains, locus YPL106C, strain sse1, hits give low values 0.957 | S. cerevisiae deletion strains, locus YPL240C, strain hsp82, hits give low values 0.992 | S. cerevisiae deletion strains, locus YPL241C, strain CIN2, hits give low values 1.01 and 1 | S. cerevisiae deletion strains, locus YPL256C, strain CLN2, hits give low values 1.08 | S. cerevisiae deletion strains, locus YPR119W, strain clb2, hits give low values 1.01 | S. cerevisiae deletion strains, locus YPR141C, strain kar3, hits give low values 1.03 | S. cerevisiae deletion strains, locus YPR163C, strain tif3, hits give low values 1.02 | S. cerevisiae deletion strains, locus YPR167C, strain met16, hits give low values 1.01 | S. cerevisiae deletion strains, strain wtn01, hits give low values 1.09 | S. cerevisiae strains, strain wild type, hits give low values 1
